In PubChem BioAssay (Tox21):
Results filed as inconclusive are left out. The source made the active and inactive calls. Unless noted, calls follow the shape of the dose curve; as a rule, active = well fitted curve in the direction sought with a large enough effect in the repeat runs; inconclusive = weak or mixed curves; inactive = no such curve, though single readings can be large; an effect the other way counts as inactive or inconclusive.

Columns and labels:
[1] = qHTS assay to identify small molecule antagonists of the estrogen related receptor (ERR) signaling pathway from Tox21 library - cell viability counter screen (AID 1224834); also: nearly all actives have a fitted effect of over 30% in size
Procedure, shortened: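 ERR reporter cells, 2,000 per well, rested 6 h, then exposed to compound in DMSO for 17.5 hours at 37 C. Viability read as fluorescence after 30 min with CellTiter-Fluor.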

[2] = molecular target: Luciferin 4-monooxygenase (Photinus pyralis) (UniProt P08659); test: qHTS assay to identify small molecule inhibitors of firefly luciferase (AID 1224835); also: series mostly up to about 120 µM; nearly all actives have a fitted effect of over 25% in size
Sequence of Luciferin 4-monooxygenase (Photinus pyralis) (P08659 whole entry, looked up): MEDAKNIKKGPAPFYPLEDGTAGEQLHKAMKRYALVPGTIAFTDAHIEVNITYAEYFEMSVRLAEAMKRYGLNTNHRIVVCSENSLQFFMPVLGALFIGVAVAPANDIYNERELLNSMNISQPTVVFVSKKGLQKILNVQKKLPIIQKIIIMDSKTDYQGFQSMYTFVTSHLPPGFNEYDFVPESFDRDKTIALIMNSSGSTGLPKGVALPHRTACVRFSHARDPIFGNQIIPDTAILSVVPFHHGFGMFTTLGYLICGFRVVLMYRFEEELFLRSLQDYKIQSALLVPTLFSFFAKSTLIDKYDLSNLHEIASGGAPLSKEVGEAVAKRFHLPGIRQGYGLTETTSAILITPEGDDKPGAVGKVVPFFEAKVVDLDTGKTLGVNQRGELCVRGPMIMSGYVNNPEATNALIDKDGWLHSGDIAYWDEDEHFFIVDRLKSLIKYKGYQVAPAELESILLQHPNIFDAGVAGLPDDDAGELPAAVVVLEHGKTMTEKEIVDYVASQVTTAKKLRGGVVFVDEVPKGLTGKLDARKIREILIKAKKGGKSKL
Procedure, shortened: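 Quantitative HTS format; KM concentrations of both substrates. Purified P. pyralis FLuc activity quantified from luminescence images.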

[3] = qHTS assay to identify small molecule agonists of the constitutive androstane receptor (CAR) signaling pathway - cell viability counter screen (AID 1224836); also: series mostly up to about 92 µM; nearly all actives have a fitted effect of over 45% in size
Procedure, shortened: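 Using CellTiter-Fluor, viability of HepG2 cells harbouring hCAR and CYP2B6-2.2kb was measured following 23 h incubation with a 15-concentration compound series plus PK11195 (0.75 uM final).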

[4] = qHTS assay to identify small molecule antagonists of the constitutive androstane receptor (CAR) signaling pathway - cell viability counter screen (AID 1224837); also: series mostly up to about 92 µM; nearly all actives have a fitted effect of over 45% in size
Procedure, shortened: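 HepG2 cells stably carrying hCAR and CYP2B6-2.2kb reporter, stimulated with 50 nM CITCO and compounds at 15 concentrations for 23 h at 37 C. Viability measured by CellTiter-Fluor fluorescence.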

[5] = molecular target: Nuclear receptor subfamily 1 group I member 3 (Homo sapiens) (UniProt Q14994); test: qHTS assay to identify small molecule antagonists of the constitutive androstane receptor (CAR) signaling pathway (AID 1224838); also: nearly all actives have a fitted effect of over 40% in size
Sequence of Nuclear receptor subfamily 1 group I member 3 (Homo sapiens) (Q14994 whole entry, looked up): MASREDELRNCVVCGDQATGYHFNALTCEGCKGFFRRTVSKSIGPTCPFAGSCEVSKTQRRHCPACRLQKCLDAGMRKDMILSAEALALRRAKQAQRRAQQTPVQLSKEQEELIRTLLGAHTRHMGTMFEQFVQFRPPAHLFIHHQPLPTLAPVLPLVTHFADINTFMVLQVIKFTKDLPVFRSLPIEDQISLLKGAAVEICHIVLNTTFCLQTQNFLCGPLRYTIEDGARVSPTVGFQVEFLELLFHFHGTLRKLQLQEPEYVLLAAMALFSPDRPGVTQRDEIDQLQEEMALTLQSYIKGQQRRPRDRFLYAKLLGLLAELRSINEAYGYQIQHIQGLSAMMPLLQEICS
Procedure, shortened: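 HepG2 cells stably carrying hCAR and a CYP2B6-2.2kb luciferase reporter, seeded 4 hrs before compound (15 concentrations). Stimulated with 50 nM CITCO for 24 hr at 37 C. ONE-Glo luminescence read after 30 min at room temperature.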

[6] = molecular target: Nuclear receptor subfamily 1 group I member 3 (Homo sapiens) (UniProt Q14994); test: qHTS assay to identify small molecule agonists of the constitutive androstane receptor (CAR) signaling pathway (AID 1224839); also: series mostly up to about 92 µM; nearly all actives have a fitted effect of over 15% in size
Procedure, shortened: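 Double-stable HepG2 cells (hCAR, CYP2B6-2.2kb) seeded 4 h before compound addition. Exposure 24 h with 0.75 uM PK11195 final. Luciferase detected by ONE-Glo.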

[7] = qHTS assay to identify small molecule antagonists of the estrogen related receptor signaling pathway with the pleiotropic PPARgamma coactivator (PGC) from Tox21 10K library - cell viability counter screen (AID 1224840; active = well fitted cell-killing curve with a large enough effect in the repeat runs, not every such curve was filed as active; also: nearly all actives have a fitted effect of over 40% in size)
Procedure, shortened: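 PGC/ERR cells (2,000/well) plated 6 h, then compound-treated for 17.5 h at 37 C. Viability measured by CellTiter-Fluor fluorescence after 30 min at 37 C, multiplexed with the pathway assay.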

[8] = qHTS assay to identify small molecule antagonists of the estrogen related receptor signaling pathway with the pleiotropic PPARgamma coactivator (PGC) from Tox21 10K library (AID 1224841; call rule not given here; also: series mostly up to about 92 µM; actives are mostly falling curves and most rising ones were filed inactive; nearly all actives have a fitted effect of over 50% in size)
Procedure, shortened: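 PGC/ERR cell line, 2,000 cells/well, pre-incubated 6 hours at 37 C, then exposed to compounds for 18 hours at 37 C; luciferase read with One-Glo luminescence after 30 min at room temperature.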

[9] = qHTS assay to identify small molecule agonists of the estrogen related receptor signaling pathway with the pleiotropic PPARgamma coactivator (PGC) from Tox21 10K library (AID 1224842); also: nearly all actives have a fitted effect of over 15% in size; also: potency is read from the fitted curve at half-maximal effect
Procedure, shortened: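 PGC/ERR reporter cells (NTP line) were seeded 2,000 per well, rested 6 h at 37 C/5% CO2, then pin-dosed with compounds in DMSO for 18 h at 37 C; luciferase read by One-Glo luminescence after 30 min at room temperature.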

[10] = qHTS assay to identify small molecule agonists of the hypoxia (HIF-1) signaling pathway - cell viability counter screen (AID 1224844; calls by dose curve; also: nearly all actives have a fitted effect of over 50% in size)
Procedure, shortened: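 HRE-bla ME-180 cells, 2,000/well in 0.5% dialyzed FBS medium, treated 17 h at 37C with compounds. Viability read in the same wells as the bla reporter, by CellTiter-Glo luminescence after 30 min at room temperature.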

[11] = qHTS assay to identify small molecule agonists of H2AX (AID 1224845; active = well fitted activation curve with a large enough effect in the signal ratio in the repeat runs, not every such curve was filed as active; the % refers to the signal ratio)
Procedure, shortened: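 Wild-type CHO-K1 cells plated overnight, then exposed 3 hr at 37C to compounds at 15 concentrations (0.76% DMSO). Lysed, then HTRF anti-pH2AX(S139)-cryptate/anti-H2AX-d2 detection after 24 hr at room temperature; emissions 665 and 620 nm.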

[12] = qHTS assay to identify small molecule agonists of the hypoxia (HIF-1) signaling pathway (AID 1224846; active = well fitted activation curve with a large enough effect in the signal ratio in the repeat runs, not every such curve was filed as active; the % refers to the signal ratio)
Procedure, shortened: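 HRE-bla ME-180 beta-lactamase reporter cells in medium with 0.5% dialyzed FBS, pre-incubated 5 h then exposed to compounds 17 h at 37C, 5% CO2; reporter induction read with CCF4-AM FRET substrate.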

[13] = qHTS assay to identify small molecule agonists of H2AX - cell viability counter screen (AID 1224847; calls by dose curve; also: top concentration of the series differs between compounds; nearly all actives have a fitted effect of over 30% in size)
Procedure, shortened: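 Quantitative HTS viability measurement: CHO-K1 wild-type cells in serum (10% FBS) medium, short 3 hr drug exposure at 37C with 0.76% DMSO, CellTiter-Glo luminescent detection.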

[14] = qHTS assay to identify small molecule antagonists of the estrogen related receptor (ERR) signaling pathway from Tox21 library (AID 1224848); also: nearly all actives have a fitted effect of over 50% in size
Procedure, shortened: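 Screening used an ERR reporter line supplied by NTP, exposed for 18 h at 37 C to library compounds delivered in DMSO. Signal was luciferase luminescence developed with ONE-Glo at room temperature for 30 min.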

[15] = qHTS assay to identify small molecule agonists of the estrogen related receptor (ERR) signaling pathway from Tox21 library (AID 1224849; calls by dose curve; also: nearly all actives have a fitted effect of over 15% in size)
Procedure, shortened: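 ERR reporter cells (NTP line) pre-incubated 6 hours at 37 C, then exposed to compounds for 18 hours at 37 C. ONE-Glo luciferase luminescence was read after 30 minutes at room temperature.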

[16] = A CellTox Green Cytotoxicity Assay to monitor cytotoxicity in HEK293 cells - 0 hour (AID 1224869); also: nearly all actives have a fitted effect of over 50% in size
Procedure, shortened: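 HEK293 cells, 600/well, were preincubated 5 hours and then exposed to compounds at 37 C for up to 40 hours. A cell-impermeant cyanine dye staining dead-cell DNA was read by fluorescence at 0, 8, 16, 24, 32 and 40 h time points.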

[17] = qHTS RealTime-Glo MT Cell Viability Assay in HepG2 cells - 40 hour (AID 1224870); also: nearly all actives have a fitted effect of over 50% in size
Procedure, shortened: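 HepG2 cells mixed with RealTime-Glo MT reagents (NanoLuc plus cell-permeant prosubstrate) were seeded at 600 cells/well, incubated 5 h at 37 C/5% CO2, then pinned with compounds in DMSO; nonlytic luminescence tracked viability during 40 h treatment.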

[18] = molecular target: Thyrotropin receptor (Homo sapiens) (UniProt P16473); test: qHTS assay to identify small molecule agonists of the thyroid stimulating hormone receptor (TSHR) signaling pathway (AID 1224843; calls by dose curve; also: nearly all actives have a fitted effect of over 45% in size)
Sequence of Thyrotropin receptor (Homo sapiens) (P16473 whole entry, looked up): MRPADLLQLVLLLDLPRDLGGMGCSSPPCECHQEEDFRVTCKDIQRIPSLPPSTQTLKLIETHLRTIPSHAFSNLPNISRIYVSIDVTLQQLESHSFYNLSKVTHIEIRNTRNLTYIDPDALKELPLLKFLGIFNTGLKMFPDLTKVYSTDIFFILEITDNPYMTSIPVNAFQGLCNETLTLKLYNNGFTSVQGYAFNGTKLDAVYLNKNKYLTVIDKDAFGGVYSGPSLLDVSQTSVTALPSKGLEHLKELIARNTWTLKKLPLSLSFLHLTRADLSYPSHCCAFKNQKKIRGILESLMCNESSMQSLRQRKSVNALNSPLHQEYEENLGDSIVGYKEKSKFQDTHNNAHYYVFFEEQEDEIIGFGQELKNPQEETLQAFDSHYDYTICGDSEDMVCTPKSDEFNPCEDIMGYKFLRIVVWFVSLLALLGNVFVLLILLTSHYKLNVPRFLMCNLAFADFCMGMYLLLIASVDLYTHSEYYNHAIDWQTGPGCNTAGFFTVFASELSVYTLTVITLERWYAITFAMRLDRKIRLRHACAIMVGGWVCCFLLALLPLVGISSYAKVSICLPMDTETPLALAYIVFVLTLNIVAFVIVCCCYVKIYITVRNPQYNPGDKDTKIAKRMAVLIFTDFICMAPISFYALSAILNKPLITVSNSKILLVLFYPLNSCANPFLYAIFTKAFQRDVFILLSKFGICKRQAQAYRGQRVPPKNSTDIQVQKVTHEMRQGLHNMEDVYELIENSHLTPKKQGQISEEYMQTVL
Procedure, shortened: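 Cell line HEK293 with TSHR; density 800/well. Exposure 30 min RT. Readout HTRF cAMP (cAMP-d2/anti-cAMP-cryptate), 1 h RT before reading.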

[19] = qHTS RealTime-Glo MT Cell Viability Assay in HepG2 cells - 24 hour (AID 1224867); also: nearly all actives have a fitted effect of over 50% in size
Procedure, shortened: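 Cells + NanoLuc/prosubstrate dispensed (600 cells/well) → 5 h at 37 C/5% CO2 → compounds in DMSO transferred → 40 h incubation at 37 C, luminescence read at 0, 8, 16, 24, 32, 40 h.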

[20] = qHTS RealTime-Glo MT Cell Viability Assay in HEK293 cells - 32 hour (AID 1224868)
Procedure, shortened: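 Tox21 10K qHTS, HEK293, 600 cells/well, RealTime-Glo reagent co-dispensed with cells; 5 h preincubation, compound by pintool, 37 C, luminescence at 0–40 h.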
% is scaled to controls: 0 for no effect and ±100 for the full control effect.

Clc1cc(Cl)c(Cl)nc1Cl
inactive: Potency [1] | Potency [2] | outcome [3] | outcome [4] | Potency [5] | Potency [6] | outcome [7] | Potency [8] | Potency [9] | Potency [10] | Potency [11] | outcome [12] | outcome [13] | Potency [14] | outcome [15] | outcome [16] | Potency [17]

CCCCN1C=CN(C)C1
inactive: viability change, negative = cytotoxic [1] 0.161% [at 19 µM] | activity change, negative = inhibition [2] -0.0434% [at 23.6 µM] | viability change, negative = cytotoxic [3] 5.36% [at 19 µM] | activity change, negative = cytotoxicity [4] -1.55% [at 19 µM] | activity, negative = inhibition [5] 14.7% [at 19 µM] | activation [6] -0.414% [at 19 µM] | viability change, negative = cytotoxic [7] 1.46% [at 19 µM] | activation [9] 0.537% [at 19 µM] | activation [18] 2.47% [at 19 µM] | activity change, negative = cytotoxicity [10] -14.8% [at 15.8 µM] | activation (H2AX phosphorylation) [11] -0.0666% [at 31.6 µM] | activation [12] -0.256% [at 15.8 µM] | activity change, negative = cytotoxicity [13] -1.83% [at 31.6 µM] | activity, negative = inhibition [14] 18.5% [at 19 µM] | activity change, positive = activation [15] 9.96% [at 19 µM] | activity change, negative = cytotoxicity [19] 3.12% [at 15.8 µM] | activity change, negative = cytotoxic [20] 8.51% [at 15.8 µM] | cytotoxicity [16] -3.75% [at 15.8 µM] | activity change, negative = cytotoxic [17] -0.384% [at 15.8 µM]

N[C@@H](CCC(=O)O)C(=O)O
inactive: Potency [1] | Potency [2] | outcome [3] | outcome [4] | Potency [5] | Potency [6] | outcome [7] | Potency [18] | Potency [10] | Potency [11] | outcome [12] | outcome [13] | outcome [19] | outcome [16] | Potency [17]

CCC(C(=O)NC(=O)NC(C)=O)c1ccccc1 (stereo not given)
inactive: Potency [1] | Potency [2] | outcome [3] | outcome [4] | Potency [5] | Potency [6] | outcome [7] | Potency [8] | Potency [9] | Potency [18] | Potency [10] | outcome [12] | Potency [14] | outcome [15] | outcome [19] | outcome [16] | Potency [17]

NS(=O)(=O)Cc1noc2ccccc12
inactive: Potency [1] | Potency [2] | outcome [3] | outcome [4] | Potency [5] | Potency [6] | outcome [7] | Potency [8] | Potency [9] | Potency [10] | Potency [11] | outcome [13] | Potency [14] | outcome [15] | outcome [19] | Potency [20] | outcome [16] | Potency [17]

Cc1nc(C2CCCCC2)c(-c2ccc(S(N)(=O)=O)c(F)c2)o1
inactive: Potency [1] | Potency [2] | outcome [3] | outcome [4] | Potency [5] | Potency [6] | outcome [7] | Potency [8] | Potency [9] | Potency [18] | Potency [10] | outcome [12] | outcome [13] | Potency [14] | outcome [15] | outcome [16] | Potency [17]

O=C(CO)[C@@H](O)[C@H](O)[C@H](O)CO
active: Potency [9] 1.7 nM
inactive: Potency [1] | Potency [2] | outcome [3] | outcome [4] | Potency [5] | Potency [6] | outcome [7] | Potency [8] | Potency [18] | Potency [10] | Potency [11] | outcome [12] | outcome [13] | Potency [14] | outcome [15] | Potency [20] | outcome [16] | Potency [17]

CC(C)(C#N)Nc1nc(Cl)nc(NC2CC2)n1
inactive: Potency [1] | Potency [2] | outcome [3] | outcome [4] | Potency [5] | Potency [6] | outcome [7] | Potency [18] | Potency [10] | Potency [11] | outcome [12] | outcome [13] | outcome [19] | Potency [20] | outcome [16] | Potency [17]

Clc1cc(Cl)cc(Cl)c1
inactive: Potency [1] | Potency [2] | outcome [3] | outcome [4] | Potency [5] | Potency [6] | outcome [7] | Potency [8] | Potency [9] | Potency [18] | Potency [10] | Potency [11] | outcome [12] | outcome [13] | Potency [14] | outcome [15] | outcome [19] | Potency [20] | outcome [16] | Potency [17]

Cc1ncc(COP(=O)(O)O)c(C=O)c1O
inactive: Potency [1] | Potency [2] | outcome [3] | outcome [4] | Potency [5] | Potency [6] | outcome [7] | Potency [18] | Potency [10] | Potency [11] | outcome [12] | outcome [13] | outcome [19] | Potency [20] | outcome [16]

CCOC(=O)OC(C)OC1=C(C(=O)Nc2ccccn2)N(C)S(=O)(=O)c2ccccc21 (stereo not given)
inactive: Potency [1] | Potency [2] | outcome [3] | outcome [4] | Potency [5] | Potency [6] | outcome [7] | Potency [8] | Potency [9] | Potency [18] | Potency [10] | Potency [11] | outcome [12] | Potency [14] | outcome [15] | outcome [19] | Potency [20] | outcome [16] | Potency [17]

COc1cccc(OC)c1C(=O)N[C@@H]1C(=O)N2[C@@H]1SC(C)(C)[C@@H]2C(=O)O
inactive: Potency [1] | Potency [2] | outcome [3] | outcome [4] | Potency [5] | Potency [6] | outcome [7] | Potency [18] | Potency [10] | Potency [11] | outcome [12] | outcome [13] | outcome [19] | Potency [20] | outcome [16]

CN(C)C(=O)Oc1ccc[n+](C)c1
inactive: Potency [1] | Potency [2] | outcome [3] | outcome [4] | Potency [5] | Potency [6] | outcome [7] | Potency [9] | Potency [10] | Potency [11] | outcome [13] | Potency [14] | outcome [15] | outcome [19] | outcome [16] | Potency [17]

C=C(C)C(=O)OCC(O)CO (stereo not given)
inactive: Potency [1] | Potency [2] | outcome [3] | outcome [4] | Potency [5] | Potency [6] | outcome [7] | Potency [8] | Potency [9] | Potency [18] | Potency [10] | Potency [11] | outcome [12] | Potency [14] | outcome [15] | outcome [16] | Potency [17]
